{"source": "PubChem BioAssay (NCATS)", "note": "Results filed as inconclusive are left out. A number with no mark means an inactive call. Calls come from the whole dose curve; as a rule, active = well fitted activation curve with a large enough effect; inconclusive = small, poorly fitted or top-dose-only effect, or another doubt; inactive = no such curve, though single readings can be large or run the other way."}
{"molecular_target": "Rap guanine nucleotide exchange factor 3 (Homo sapiens) (UniProt O95398)", "assay": "Counterscreen qHTS for agonist of cAMP-regulated guanine nucleotide exchange factor 3 (EPAC1) (AID 1645889); note: % of control where 0% means no effect; nearly all actives have a fitted effect of over 40% in size", "conditions": "EPAC1 Rap1B-BODIPY-GDP exchange, fluorescence; series mostly up to 154 µM; activation: at the top concentration", "how_it_was_run": "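Rap1B–BODIPY-GDP (250 nM) with 50 uM GDP; compounds pin-transferred to 9.74 nM–152 uM final (activator) or from 7.32 nM upwards (inhibitor). Fluorescence Ex/Em 480/540 nm read at 5 and 30 min, then after adding cAMP or buffer, at room temperature.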"}
{"smiles": "CCN(CC)c1ccc(N=Cc2c(O)n(CCC3=CCCCC3)c(=O)[nH]c2=O)cc1", "activation": "11.9%"}
{"smiles": "COC(=O)C1=C(c2cc3ccccc3s2)C[C@@H]2CC[C@H]1N2C(=O)NC1CC1", "activation": "1.16%"}
{"smiles": "Cc1ccc(CN2CCCN(Cc3ccccc3C)S2(=O)=O)cc1", "activation": "9.46%"}
{"smiles": "O=C1NC(=S)N(c2ccccc2)C(=O)/C1=C/c1ccco1", "activation": "34%"}
{"smiles": "Cc1cc(OC(C)C(=O)N[C@H](C(=O)O)c2ccccc2)c2c3c(c(=O)oc2c1)CCC3", "note": "(stereo partly drawn)", "activation": "-10.9%"}
{"smiles": "O=C(O)CC1OCC=C2CN3CCC45C6=CC(=O)C(=O)C([N+](=O)[O-])=C6NC4C1C2CC35", "note": "(stereo not drawn)", "activation": "13.5%"}
{"smiles": "Cc1ccc(C)c(Cn2c(C(=O)O)c(C=O)c3ccccc32)c1", "activation": "9.64% [at 30.8 µM]"}
{"smiles": "Oc1c(Cl)cccc1Cc1cc(Cl)cc(Cl)c1O", "activation": "-2.9%"}
